Screen size: about 2,300 compounds; about 20 (0.9%) were called active. Shown is part of a subset that was picked to be rich in actives. A number with no mark means an inactive call.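 Rule for the calls: active = mean percent activation across replicates above the counterscreen hit cutoff of 9.17%; inactive = the rest.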
These molecules were tested against Glucose-dependent insulinotropic receptor (Homo sapiens) (UniProt Q8TDV5) (assay: GPR119 activators in beta-arrestin cells, confirmation, counter-screen for GPR151 activator project, cell-based, PathHunter beta-arrestin, luminescence, set 2 (AID 1508607;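 note: 0% = median of sample wells and 100% = wells given EA reagent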)). Conditions: 90 min, at 11.2 µM, stronger effect = higher value.
Glucose-dependent insulinotropic receptor (Homo sapiens), sequence (Q8TDV5 whole entry, looked up): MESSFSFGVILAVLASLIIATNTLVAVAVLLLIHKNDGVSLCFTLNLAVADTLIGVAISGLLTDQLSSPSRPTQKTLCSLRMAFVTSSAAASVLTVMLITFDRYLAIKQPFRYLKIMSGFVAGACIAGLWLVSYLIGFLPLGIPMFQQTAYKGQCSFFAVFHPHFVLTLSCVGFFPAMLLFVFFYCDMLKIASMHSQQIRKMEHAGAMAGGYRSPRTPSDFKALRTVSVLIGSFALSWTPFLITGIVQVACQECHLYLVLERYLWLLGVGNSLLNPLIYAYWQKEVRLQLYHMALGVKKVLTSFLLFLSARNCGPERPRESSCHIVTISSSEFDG
For `C[C@H]1CC[C@@H]2[C@@H](C)[C@H]3[C@H](CC4[C@@H]5CC=C6CC(O[C@@H]7O[C@H](CO)C(O[C@@H]8O[C@@H](C)[C@H](O)[C@@H](O)[C@H]8O)[C@H](O)[C@H]7O[C@@H]7O[C@@H](C)[C@H](O)[C@@H](O)[C@H]7O)CC[C@]6(C)[C@H]5CC[C@@]43C)N2C1` (stereo not given in full), the activation was 28.4% (active). With `O=c1c2ccccc2nc(/C=C/c2ccccc2)n1-c1cccc(C(F)(F)F)c1` the activation was 1.19%. `CCN1C(=O)c2ccccc2Sc2ccc(C(=O)N3CCC4(CC3)OCCO4)cc21` gave an activation of 0.67%. `C[C@@H]1O[C@@H](O[C@H]2C[C@@H](O)[C@]3(CO)[C@H]4[C@H](O)C[C@]5(C)[C@@H](C6=CC(=O)OC6)CC[C@]5(O)[C@@H]4CC[C@]3(O)C2)[C@H](O)[C@H](O)[C@H]1O` was tested, and the activation was 18.4% (active). `COc1ccc2[nH]c(C)c(CCNCc3ccc(OC(F)(F)F)cc3)c2c1` was tested, and the activation was 0.78%. For `CCn1c(/C=C/C=C2\N(C)c3ccccc3C2(C)C)[n+](Cc2ccccc2)c2ccccc21`, the activation was 15.3% (active). For `COc1ccc(CN2CCNCC2CCO)c(C)c1C` (stereo not given), the activation was 0.92%. In the case of `COc1cccc(C2N(c3ccccn3)C(=O)C3CCCN32)c1` (stereo not given), the activation was -1.97%. Molecule `COCCN1C(=S)NC2c3cccc(OC)c3OC1(C)C2C(=O)OC` (stereo not given) has an activation of -2.57%. `Cc1cccc(C)c1-n1nnnc1C1(NCCc2c(C)[nH]c3ccccc23)CCCCC1` was tested, and the activation was -3.88%. Molecule `CC[n+]1c(/C=C/C=C2\N(C)c3ccccc3C2(C)C)n(-c2ccccc2)c2cc(Cl)ccc21` has an activation of 4.85%. `O=C(NC(O)C(Cl)(Cl)Cl)c1ccccc1` (stereo not given) showed an activation of -0.61%. With `CCc1ccc(NC(=O)CN2CC(c3ccccc3)CC2=O)cc1` (stereo not given) the activation was 2.2%. `O=C(NCc1ccc(Cl)cc1)C(Cl)(Cl)Cl` showed an activation of 1.33%. Molecule `CC[n+]1c(/C=C/C=C2\N(C)c3ccccc3C2(C)C)n(-c2ccccc2)c2ccc(C)cc21` has an activation of 2.58%.

Reference: PubChem BioAssay AID1508607 (The Scripps Research Institute Molecular Screening Center, 2020)
